Measurements published in PubChem BioAssay (NCI).
Compounds without any hit were thinned out: in the full panel of roughly 83,000, 20% have a hit.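 Cells were grown in 96-well plates and exposed to the test compound at a single concentration for 48 hours; results are reported as percent growth, with values below 10 considered active.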 A number with no mark means an inactive call. Active and inactive are the calls of the source.

How the values were obtained:
Experiment in all cases: NCI-60 one-dose screen, 48 h (100 = growth as untreated, 0 = no growth, -100 = all killed)
Details in all cases: 10 µM unless noted
HCT-15 colon = tested on: HCT-15 colon
HT29 colon = tested on: HT29 colon
SNB-75 CNS = tested on: SNB-75 CNS
SNB-19 CNS = tested on: SNB-19 CNS
U251 CNS = tested on: U251 CNS
PC-3 prostate = tested on: PC-3 prostate
SK-MEL-5 melanoma = tested on: SK-MEL-5 melanoma
UACC-62 melanoma = tested on: UACC-62 melanoma
LOX IMVI melanoma = tested on: LOX IMVI melanoma
SK-MEL-28 melanoma = tested on: SK-MEL-28 melanoma

Structure (SMILES)	growth (HCT-15 colon)	growth (HT29 colon)	growth (SNB-75 CNS)	growth (SNB-19 CNS)	growth (U251 CNS)	growth (PC-3 prostate)	growth (SK-MEL-5 melanoma)	growth (UACC-62 melanoma)	growth (LOX IMVI melanoma)	growth (SK-MEL-28 melanoma)
CN1CCN(CCOc2ccc(-c3cnc4c(-c5ccc(F)cc5)cnn4c3)cc2)CC1	-15.8% (active)	1.11% (active)	68%	82%	38.2%	47.5%	61.2%	50.7%	-78.5% (active)	79.4%
O=[N+]([O-])c1ccc(-c2cn3nc(-c4c[nH]c5ccccc45)sc3n2)cc1	86%	95.3%	96.4%	93.4%	96.9%	93.7%	91.2%	84.2%	94.7%	111%
O=c1c2ccccc2c(=O)c2c1sc1c(=O)c3ccc(O)cc3c(=O)c12	-65.4% (active)	-47.4% (active)	-96.4% (active)	-92% (active)	-65.8% (active)	-12.7% (active)	-96.2% (active)	-73.2% (active)	-61% (active)	-65% (active)
CC1(C)N=C(N)N=C(N)N1c1cccc(CCc2ccccc2)c1	85.8%	14.3%	63%	31.3%	38.1%	34.6%	12%	24.7%	24%	46.3%
Cn1c2c(c3ccc(Cl)c(Cl)c31)C(C#N)C(C)(C)NC2=O (stereo not given)	96.1%	88.5%	76.6%	91.8%	91.1%	95.1%	5.3% (active)	66.6%	84.4%	105%
COC1=C(C)C(=O)N2[C@@H]1[C@H](c1ccccc1)OC21C=CC(=O)C=C1	-27.3% (active)	-12.6% (active)	52.7%	64.9%	26.2%	-5.32% (active)	33%	-55.2% (active)	-61.6% (active)	-14.4% (active)
CN(Cc1cc(Br)cc(Br)c1O)Cc1cc(Br)cc(Br)c1O	22.2%	32.9%	61.5%	40.5%	32.8%	39.5%	3.66% (active)	18.8%	34.6%	74%
O=C(Cn1nnc2ccccc21)N/N=C/c1c[nH]c2ccccc12	33.3%	13.1%	33.5%	41.3%	39.5%	61.7%	28.4%	23%	46.1%	72.5%
COc1ccc(/C=C/C(c2cc(OC)c(OC)c(OC)c2)n2ccnc2)cc1O (stereo not given)	24.9%	71%	20%	47.3%	27.1%	25.3%	17%	36.4%	46.1%	58.9%
Oc1c(CN2CCOCC2)cc(COCc2ccccc2)c2cccnc12	20.5%	88.2%	49.5%	35.7%	11%	31.4%	-12.3% (active)	-25.7% (active)	12.5%	36.3%
COC(=O)c1ccc(NC(=O)Nc2ccc(C(=O)OC)cc2)cc1	93%	82.4%	113%	97.2%	113%	82%	102%	82.3%	98.1%	102%
CCn1c(-c2cc3c([nH]c4ccccc43)c(-c3cccc(O)c3)n2)n[nH]c1=S	50.2%	-19.4% (active)	22.2%	62.6%	23.8%	34.1%	-1.38% (active)	43.6%	32.5%	53.6%
CC/C(Cc1ccccc1)=C(\c1ccc(OCCCN(C)C)cc1)c1ccc(OC(=O)NCc2ccccc2)cc1	4.38% (active)	7.12% (active)	69.4%	76.3%	35.7%	64.5%	74.4%	85%	15.5%	90%
O=C(NCc1cccc(CNC(=O)Nc2nc3ccccc3[nH]2)c1)Nc1nc2ccccc2[nH]1	69.5%	-45.7% (active)	-42.2% (active)	9.35% (active)	-77.9% (active)	-59.8% (active)	-46.5% (active)	-15.9% (active)	-20.4% (active)	-76.9% (active)
CNC(=O)c1cc(Oc2cccc3nc(NC(=O)Nc4cc(C(F)(F)F)ccc4Cl)ccc23)ccn1	90%	89.8%	68.9%	102%	70.4%	96.5%	80.2%	96.3%	63.9%	92.4%
O=C1C(Nc2ccccn2)=C(I)C(=O)c2ncccc21	-60% (active)	-14.5% (active)	-94.3% (active)	0% (active)	-82.4% (active)	6.61% (active)	-98.9% (active)	-68% (active)	-72.7% (active)	-36.7% (active)
Cc1ccc2c(-c3nnc(N)s3)cc(=O)oc2c1C	96.9%	106%	92.6%	104%	99.7%	97.1%	101%	94.8%	101%	102%
NC(N)=NS(=O)(=O)c1ccc(NC2=C(I)C(=O)c3ncccc3C2=O)cc1	103%	106%	67.9%	98.7%	110%	92.1%	97.9%	94.2%	95%	135%
C=C(CNCCO)[C@@H]1CC[C@]2(CO)CC[C@]3(C)[C@H](CC[C@@H]4[C@@]5(C)CCC(N)C(C)(C)[C@@H]5CC[C@]43C)[C@@H]12 (stereo not given in full)	77%	-22.4% (active)	43.5%	53.9%	-78.5% (active)	61.9%	-87.8% (active)	9.7% (active)	-67.8% (active)	-76.3% (active)
C=C1C(=O)O[C@H]2[C@H]1CC/C(COC(=O)/C=C/C(=O)OC/C1=C/CC[C@@]3(C)O[C@H]3[C@H]3OC(=O)C(=C)[C@@H]3CC1)=C\CC[C@@]1(C)O[C@@H]21	13.1%	8.88% (active)	95.2%	90.5%	76%	61.1%	83.1%	55.1%	3.81% (active)	51.8%
O=C(CCl)NNc1nccc(Nc2ccc(S(=O)(=O)Nc3ccncc3)cc2)n1	22.2%	27.4%	54.7%	31.1%	-9.06% (active)	56%	7.95% (active)	31.4%	17.6%	53.7%
CC1(C)CC[C@]23CC[C@]4(C)[C@H](CC[C@@H]5[C@@]6(C)C/C(=C/c7ccncc7)C(=O)C(C)(C)[C@@H]6CC[C@]54C)[C@H]2[C@H]1OC3	73.4%	43.9%	61.4%	83.4%	70%	51%	78.8%	90.5%	73.1%	76%
O=C(O)c1cn(C2CC2)c2cc(N3CCN(C(=O)Nc4nc(-c5ccc(Br)cc5)cs4)CC3)c(F)cc2c1=O	14.3%	9.27% (active)	24%	19.7%	12.7%	19.2%	-41% (active)	-1.55% (active)	-9.03% (active)	42.2%
COc1ccc(N2CCC(=S)NC2=S)cc1	101%	104%	71.6%	94.5%	101%	107%	98.2%	90.3%	95.3%	113%
Nc1ccc(-c2csc(-n3[nH]c(=O)ccc3=O)n2)cc1	89.1%	94.5%	99%	98.6%	100%	96.2%	-99.6% (active)	101%	102%	108%
COc1ccc(/C(C)=C(\c2ccc(Cl)cc2)c2ccc(OCCN3CCCCC3)cc2)cc1	9.98% (active)	-2.6% (active)	89.1%	62.8%	36.4%	41%	-39% (active)	33.4%	3.11% (active)	20.1%
